Results as given in PubChem BioAssay AID504848 (National Center for Advancing Translational Sciences (NCATS), 2011).
Out of some 2,300 compounds screened, about 1,400 (61%) were called active. Another 29% or so got no clear call; they are omitted. Calls follow the shape of the dose curve; as a rule, active = well fitted inhibition curve with a large enough effect; inconclusive = small, poorly fitted or top-dose-only effect, or effect the other way; inactive = no such curve, though single readings can be large or run the other way. So high a share suggests a set chosen from earlier hits. Some of the results follow.

Experiment: Confirmation screen for delayed death inhibitors of the malarial parasite plastid, 96 hour incubation; also: nearly all actives have a fitted effect of over 60% in size
Conditions: P. falciparum luciferase growth in erythrocytes; series mostly up to 28.7 µM
Procedure, shortened: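 Two-generation (96 h, 37 C) exposure of P. falciparum carrying an integrated firefly luciferase reporter in erythrocytes, 0.1% parasitemia and 2% hematocrit final, Albumax-supplemented RPMI. Luminescence decrease measures growth inhibition.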
Potency is read from the fitted curve at half-maximal effect.

Question: Which Potency does the source give for `CSc1ccccc1NC(=O)CN1CCN(S(=O)(=O)c2ccccc2[N+](=O)[O-])CC1` here?
Answer: 12.6 µM (active)

Question: For `CC[C@@H]1CC=C[C@H]2[C@H]1C(=O)N(Cc1ccccc1)[C@H]2c1ccoc1`, which Potency is on record?
Answer: 7.08 µM (active)

Question: With `CCN(CC)CCC[C@H](C)Nc1ccnc2cc(Cl)ccc12` as the compound, how does the Potency read?
Answer: 0.501 µM (active)

Question: For `CCOC(=O)c1cc(-c2ccc(C)cc2)n(CCC(=O)NCCN(C)C)c1C`, which Potency is on record?
Answer: 10 µM (active)

Question: With `Cc1ccccc1-c1cc(C(=O)n2cccn2)c2cc(Cl)ccc2n1` as the compound, how does the Potency read?
Answer: inactive

Question: For `COc1cccc(C(=O)NNc2c3ccccc3nc3ccccc23)c1`, which Potency is on record?
Answer: 15.8 µM (active)

Question: For `Cc1cc(=O)n2nc(N3CCCC(C(=O)NCc4ccc(Cl)cc4)C3)sc2n1` (stereo unspecified), which Potency is on record?
Answer: 11.2 µM (active)

Question: With `C[C@H](NC(=O)c1nc[nH]c1C(=O)N[C@H](C)c1ccccc1)C(=O)OCc1ccccc1` as the compound, how does the Potency read?
Answer: inactive

Question: For `C=CCNC(=O)c1oc2ccc(S(=O)(=O)N3CCCCC3)cc2c1C`, which Potency is on record?
Answer: 11.2 µM (active)

Question: Which Potency does the source give for `CCOC(=O)N1CCN(C(=O)c2ccc(Cl)c(S(=O)(=O)N3CCCC3)c2)CC1` here?
Answer: 12.6 µM (active)

Question: For `Cc1ccc(-n2cc(CN3CCC(CO)(Cc4cccc(C(F)(F)F)c4)CC3)cn2)cc1`, which Potency is on record?
Answer: 7.94 µM (active)

Question: With `CCOc1ccc(S(=O)(=O)N2CCN(C(=O)CCOc3ccccc3C)CC2)cc1` as the compound, how does the Potency read?
Answer: 11.2 µM (active)

Question: With `CCOc1cc(/C=C2\CN(CC)C/C(=C\c3ccc(O)c(OCC)c3)C2=O)ccc1O` as the compound, how does the Potency read?
Answer: 3.16 µM (active)

Question: Which Potency does the source give for `Cc1cccc(N(C)C(=O)CN(C)S(=O)(=O)c2ccc3c(c2)c(=O)n(C)c(=O)n3C)c1` here?
Answer: 12.6 µM (active)

Question: With `Cc1ccccc1NC(=O)CCCn1nc(C)c2c(C)n(-c3ccccc3)nc2c1=O` as the compound, how does the Potency read?
Answer: 10 µM (active)

Question: For `CCOC(=O)CSc1nnc(NC(=O)c2cccc([N+](=O)[O-])c2)s1`, which Potency is on record?
Answer: 11.2 µM (active)

Question: With `O=C(CC1Sc2ccccc2NC1=O)OCc1cc(=O)oc2cc(O)ccc12` (stereo unspecified) as the compound, how does the Potency read?
Answer: 7.08 µM (active)

Question: With `CCc1ccc(-c2cn(C3CCCCC3)c(=S)[nH]2)cc1` as the compound, how does the Potency read?
Answer: 6.31 µM (active)

Question: With `N#Cc1cccc(NC(=O)Cn2c3[n+](c4ccc(C(F)(F)F)cc42)CCCCC3)c1` as the compound, how does the Potency read?
Answer: 0.251 µM (active)

Question: For `O=C(CCCl)Nc1nc2c(s1)CCc1ccccc1-2`, which Potency is on record?
Answer: 11.2 µM (active)

Question: For `COC(=O)c1cc(=O)n(Cc2cccs2)c(=Nc2ccccc2)s1`, which Potency is on record?
Answer: inactive

Question: Which Potency does the source give for `COc1ccc(-c2cc(-c3ccccc3)nc(SCC(=O)Nc3nccs3)c2C#N)cc1` here?
Answer: 2 µM (active)

Question: With `Cc1oc(-c2ccccc2Cl)nc1CSCC(=O)N1CCCC1` as the compound, how does the Potency read?
Answer: 11.2 µM (active)

Question: Which Potency does the source give for `C#CCn1c(S(=O)(=O)Cc2ccc(F)cc2)nc(-c2ccccc2)c1-c1ccccc1` here?
Answer: 12.6 µM (active)

Question: For `COc1ccc(NC(=O)CN2CCN(S(=O)(=O)c3ccc(Br)cc3)CC2)c(OC)c1`, which Potency is on record?
Answer: 7.94 µM (active)

Question: With `O=C(/C=C/c1c(F)cccc1Cl)c1ccc(O)cc1` as the compound, how does the Potency read?
Answer: 12.6 µM (active)

Question: For `COCCN(C(=S)Nc1ccc(OC)c(Cl)c1)C1CCN(C(C)C)CC1`, which Potency is on record?
Answer: 11.2 µM (active)

Question: For `CCOC(=O)C1(CCc2ccccc2)CCN(Cc2ccccn2)CC1`, which Potency is on record?
Answer: 2.51 µM (active)

Question: For `COc1ccc(Cl)cc1C(=O)Nc1ccncc1`, which Potency is on record?
Answer: 12.6 µM (active)

Question: With `Cc1[nH]c2ccccc2c(=O)c1C(=O)/C=C/c1ccccc1` as the compound, how does the Potency read?
Answer: 3.55 µM (active)

Question: For `Cc1cccc(-c2c(NC(=O)c3ccco3)oc3ccc(Cl)cc3c2=O)c1`, which Potency is on record?
Answer: inactive

Question: With `CCOC(=O)c1c(-c2cccc(C)c2)csc1NC(=O)c1c(-c2ccccc2)noc1C` as the compound, how does the Potency read?
Answer: 8.91 µM (active)

Question: With `COc1cccc2sc(Nc3nnc(-c4ccc(F)cc4)o3)nc12` as the compound, how does the Potency read?
Answer: 7.08 µM (active)

Question: For `CC1(C)Cc2nc(-c3ccccc3)nc(SCC(O)CO)c2CO1` (stereo unspecified), which Potency is on record?
Answer: 12.6 µM (active)

Question: Which Potency does the source give for `O=C1N=C(N2CCN(c3ccccc3)CC2)S/C1=C/c1cccs1` here?
Answer: 12.6 µM (active)

Question: For `COc1ccc(C(=S)N2CCN(c3ccccc3C)CC2)cc1`, which Potency is on record?
Answer: 12.6 µM (active)

Question: For `COc1ccc(N2CCN(CCCn3c(=S)[nH]c4ccccc4c3=O)CC2)cc1`, which Potency is on record?
Answer: 12.6 µM (active)

Question: Which Potency does the source give for `CC1=NCCN1CCNC(=O)Nc1ccc(F)cc1` here?
Answer: inactive

Question: With `Cc1c(CCO)sc[n+]1CC(=O)OCCC12CC3CC(CC(C3)C1)C2` as the compound, how does the Potency read?
Answer: 3.16 µM (active)

Question: With `Cc1ccc(Nc2cc(C)c3ccc(O)cc3n2)cc1C` as the compound, how does the Potency read?
Answer: 0.126 µM (active)

Question: For `Fc1ccc(CSc2nncn2NCc2ccc3c(c2)OCO3)cc1`, which Potency is on record?
Answer: inactive

Question: For `CCCc1c(NC(=O)Nc2ccc(F)cc2)cnn1-c1ccc(Cl)cc1`, which Potency is on record?
Answer: 10 µM (active)

Question: For `CN(CCCN1c2ccccc2CCc2ccccc21)CC(=O)c1ccc(Cl)cc1`, which Potency is on record?
Answer: 12.6 µM (active)

Question: Which Potency does the source give for `CC(C)C[C@@H](NC(=O)[C@H](Cc1ccccc1)NC(=O)c1cnccn1)B(O)O` here?
Answer: 0.178 µM (active)

Question: For `Cc1ccc2c(c1)N(CCC(=O)NCc1ccco1)C(=O)CO2`, which Potency is on record?
Answer: inactive

Question: Which Potency does the source give for `COCCn1c(SC(C)C(=O)Nc2ncc(Cl)cc2Cl)nc2ccccc21` (stereo unspecified) here?
Answer: 15.8 µM (active)
